The term AC50 denotes the concentration giving half of the maximal activity seen.

The record followed here is PubChem BioAssay (EPA / NIEHS).

The target in assay [1] is Estrogen receptor (Homo sapiens) (UniProt P03372). The experiment in a line: CCTE_Deisenroth_AIME_384WELL_LUC_Active: CCTE's 384-well Estrogen Receptor Transactivation Assay with AIME metabolic competence (ERTA luciferase; metabolism positive), Deisenroth Lab (AID 2284030; active = hit-call score of the fitted dose curve at least 0.9, where 1 is the maximum). In short, it runs like this: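 Chemicals (10-point, 0.002-200 uM) were first incubated 2 hours with alginate-immobilized induced male Sprague Dawley rat liver S9. The conditioned medium was then applied to VM7Luc4E2 cells for 24 hours, with ER luciferase induction read by luminescence relative to 17beta-estradiol.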

For assay [2] the target is unchanged. In words: CCTE_Deisenroth_AIME_384WELL_LUC_Inactive: CCTE's 384-well Estrogen Receptor Transactivation Assay without AIME metabolic competence (ERTA luciferase; metabolism negative), Deisenroth Lab (AID 2284038; active = hit-call score of the fitted dose curve at least 0.9, where 1 is the maximum;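 note: VM7Luc4E2 breast cells given medium preincubated 2 h with S9-free microspheres; hits raise estrogen receptor luciferase signal so potencies reflect agonists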). In short, it runs like this: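 Metabolism-negative mode: AIME lids stamped in alginate-water, no hepatic S9. 2 h chemical incubation → medium onto VM7Luc4E2 ERTA, 24 h. Readout luciferase luminescence; gain-of-signal fit vs 17beta-estradiol. Conc. 0.002 - 200 uM.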

Assay [3] has the same target. The experiment in a line: CCTE_Deisenroth_AIME_384WELL_LUC_Shift: CCTE's 384-well Estrogen Receptor Transactivation Assay with AIME metabolic competence data shift (ERTA luciferase; difference in metabolism positive and negative), Deisenroth Lab (AID 2284041).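 Note: shift is response with S9 minus without S9 so positive means metabolism raised ER signal.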 In short, it runs like this: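 Chemicals (0.002–200 uM, 10 points) pre-incubated 2 h with alginate-encapsulated induced male Sprague Dawley rat liver S9 or S9-free, then medium applied 24 h to VM7Luc4E2 cells; luciferase. Endpoint is per-concentration difference, S9-positive minus negative.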

Assay [4] can be described thus: CCTE_Shafer_MEA_dev_firing_rate_mean: CCTE's Neural Network Formation Assay for Mean Firing Rate, Shafer Lab (AID 2284031).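 For AC50: curve fitted for loss of firing so AC50 reflects decreased mean firing rate.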 In short, it runs like this: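 Extracellular spike frequency, AUC over DIV 5–12 recordings, in rat cortical neuron MEA cultures dosed from plating; loss direction vs DMSO.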
Assay [5] is described as follows: CCTE_Shafer_MEA_dev_per_burst_spike_percent: CCTE's Neural Network Formation Assay for Percent of Spikes in a Burst, Shafer Lab (AID 2284032).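 For AC50: fitted as a decrease in burst spike percentage below DMSO baseline.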 The gist of the method:
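Value is trapezoidal AUC over recordings on days 5, 7, 9 and 12 of the well-mean fraction of spikes falling in single-electrode bursts; rat cortical cultures exposed continuously from plating, treatment renewed DIV 5 and 9, fitted downward against DMSO.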

The nature of assay [6]: CCTE_Shafer_MEA_dev_active_electrodes_number: CCTE's Neural Network Formation Assay for Number of Active Electrodes, Shafer Lab (AID 2284040; active = hit-call score of the fitted dose curve at least 0.9, where 1 is the maximum;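 for AC50: potency for loss of active electrodes versus DMSO so lower counts are hits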). The gist of the method: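 Developing rat cortical networks on MEAs, exposed DIV 0–12. Value is the AUC of active-electrode counts (≥5 spikes/min) from days 5, 7, 9, 12, relative to DMSO.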
The nature of assay [7]: CCTE_Shafer_MEA_dev_burst_rate: CCTE's Neural Network Formation Assay for Burst Rate, Shafer Lab (AID 2284042).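 For AC50: potency for loss of burst rate below DMSO control.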 The gist of the method:
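Developmental network assay measuring how 12-day exposure of rat cortical neuron cultures alters bursting on extracellular MEA recordings. Values are AUC of well-mean burst rate across four recording days, relative to DMSO vehicle.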

The nature of assay [8]: CCTE_Deisenroth_AIME_384WELL_CTox_Active: Cytotoxicity Assessment (CTOX) in CCTE's 384-well Estrogen Receptor Transactivation Assay with AIME metabolic competence (metabolism positive), Deisenroth Lab (AID 2284037; active = hit-call score of the fitted dose curve at least 0.9, where 1 is the maximum;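 note: chemicals first conditioned 2 h by alginate-bound induced rat liver S9 before cells; activity means signal loss indicating cell death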). The gist of the method:
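Chemicals pre-incubated 2 hours with alginate-immobilised phenobarbital/beta-naphthoflavone-induced male Sprague Dawley rat liver S9, then conditioned medium applied 24 hour to VM7Luc4E2 cells. Viability by fluorogenic protease substrate; 10-point series 0.002 - 200 uM.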

Assay [9] can be described thus: CCTE_Deisenroth_AIME_384WELL_CTox_Inactive: Cytotoxicity Assessment (CTOX) in CCTE's 384-well Estrogen Receptor Transactivation Assay without AIME metabolic competence (metabolism negative), Deisenroth Lab (AID 2284039; active = hit-call score of the fitted dose curve at least 0.9, where 1 is the maximum;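 note: cell viability via live-cell protease substrate cleaved to fluorescent probe; cells exposed 24 h to medium preincubated 2 h with alginate-water beads without S9; loss of fluorescence signal means loss of viability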). In short, it runs like this:
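Fluorescence from a live-cell protease substrate, read after 24 h in VM7Luc4E2 cells, indicated viability. Test medium came from a 2 h AIME step without hepatic S9 (alginate-water microspheres); concentrations spanned 0.002 - 200 uM, single technical replicate per run.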

Several values for one entry are separate records, joined by “and”; a condition that tells them apart may be missing. Equal entries are not always repeated. Results filed as inconclusive are left out. Activity calls are given as the source filed them. Rule for the calls, unless noted: active = hit-call score of the fitted dose curve at least 0.9, where 1 is the maximum; inactive = score below 0.9.

Sequence of Estrogen receptor (Homo sapiens) (P03372 whole entry, looked up): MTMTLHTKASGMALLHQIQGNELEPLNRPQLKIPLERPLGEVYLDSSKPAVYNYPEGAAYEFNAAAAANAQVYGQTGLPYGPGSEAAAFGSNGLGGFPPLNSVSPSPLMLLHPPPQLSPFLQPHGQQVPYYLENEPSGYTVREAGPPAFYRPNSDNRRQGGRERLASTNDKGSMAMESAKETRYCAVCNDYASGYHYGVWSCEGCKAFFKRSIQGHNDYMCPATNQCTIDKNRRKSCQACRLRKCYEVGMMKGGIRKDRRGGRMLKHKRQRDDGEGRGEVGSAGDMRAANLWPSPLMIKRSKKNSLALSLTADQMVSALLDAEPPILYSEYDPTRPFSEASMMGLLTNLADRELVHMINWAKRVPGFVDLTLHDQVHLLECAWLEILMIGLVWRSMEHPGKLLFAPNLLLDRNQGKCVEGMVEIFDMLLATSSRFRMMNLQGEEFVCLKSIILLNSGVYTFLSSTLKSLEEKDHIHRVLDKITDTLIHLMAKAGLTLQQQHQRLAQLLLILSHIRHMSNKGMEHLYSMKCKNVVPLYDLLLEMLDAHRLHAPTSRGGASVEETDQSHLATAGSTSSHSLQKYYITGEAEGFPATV

Turning to `CC(C)c1nnc2ccc(-c3ocnc3-c3cc(F)ccc3F)cn12`, the compound was classed as inactive in assay [1], in assay [2] and in [3].
`C[C@]12C=CC(=O)C=C1CC[C@H]1[C@@H]3C[C@@H](O)[C@](O)(C(=O)CO)[C@@]3(C)C[C@H](O)[C@@]12F`: the outcome in assay [4], in assay [5], in assay [6] and in assay [7] was inactive.
As for `NC(=O)NN=Cc1ccc([N+](=O)[O-])o1`, the figures for the AC50 in assay [8] and in [9] were 116 µM (active) and 108 µM (active), respectively. Moreover, in [3], the result was inactive.
On to `Nc1ccn([C@@H]2O[C@H](CO)[C@@H](O)[C@@H]2O)c(=O)n1`, for which the AC50 in assay [4] was 260 nM (active) and 3.02 µM (active); in assay [5] it was 138 nM (active) and 298 nM (active); in assay [6] it was 185 nM (active) and 303 nM (active); in [7] it was 120 nM (active) and 1.09 µM (active).
On to `c1ccc2ncccc2c1`, for which the result in [1], in assay [2] and in assay [3] was inactive.
As to `FC(F)(F)COC(OCC(F)(F)F)OCC(F)(F)F`, the compound was called inactive in assay [4], in assay [5], in assay [6] and in [7].
`NC(=O)N1c2ccccc2C=Cc2ccccc21`: the compound was called inactive in [4], in assay [5], in assay [6] and in assay [7].
